Results filed as inconclusive are left out. Entries that show only a call come without a potency. Calls of active or inactive are those of the source. Calls come from the whole dose curve.
Test: p53 small molecule agonists, cell-based qHTS assay with human liver microsomes (AID 1963577)
How it was run: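 p53RE-bla reporter cells were pre-incubated 5 h at 37 C, then treated with compounds plus human liver microsomes (0.5 mg/mL final) and NADPH (0.5 mg/mL final) for 16 h at 37 C. Beta-lactamase activity was read by LiveBLAzer fluorescence after 2 h at room temperature.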
Potency is the fitted concentration of half-maximal effect.

With `CCCCCCCCC(=O)O` as the compound, how does the Potency read?
The Potency was 39.5 µM (active).

Which Potency does the source give for `Oc1ccc(Cc2ccccc2O)cc1` here?
Its Potency is “inactive”.

Which Potency does the source give for `COC(=O)CCCCC(=O)OC` here?
Its Potency is “inactive”.

Which Potency does the source give for `O=Cc1ccc(CO)o1` here?
The Potency was “inactive”.

With `NC(=O)c1ncn([C@@H]2O[C@H](CO)[C@@H](O)[C@H]2O)n1` as the compound, how does the Potency read?
Its Potency is “inactive”.

Which Potency does the source give for `C=CC(=O)OCCCC` here?
The Potency was “inactive”.

Which Potency does the source give for `COC(=O)CC(=O)OC` here?
Its Potency is “inactive”.

For `NS(=O)(=O)O`, which Potency is on record?
The Potency was “inactive”.

For `O=C=Nc1ccc(Cc2ccc(N=C=O)cc2)cc1`, which Potency is on record?
Its Potency is “inactive”.

Which Potency does the source give for `CCCc1c(OCCCCc2nn[nH]n2)ccc(C(C)=O)c1O` here?
Its Potency is “inactive”.

For `CCCCOCCOCCO`, which Potency is on record?
The Potency was “inactive”.

With `CC1=C(/C=C/C(C)=C/C=C/C(C)=C/C(=O)Nc2ccc(O)cc2)C(C)(C)CCC1` as the compound, how does the Potency read?
The Potency was “inactive”.

With `C[C@]12CC[C@@H]3c4ccc(O)cc4C[C@@H](CCCCCCCCCS(=O)CCCC(F)(F)C(F)(F)F)[C@H]3[C@@H]1CC[C@@H]2O` (some centres undefined) as the compound, how does the Potency read?
Its Potency is “inactive”.

Which Potency does the source give for `CC1(C)NC(=O)NC1=O` here?
The Potency was “inactive”.

Which Potency does the source give for `Nc1ccc(O)c(C(=O)O)c1` here?
Its Potency is “inactive”.

With `CCO[Si](CCCN)(OCC)OCC` as the compound, how does the Potency read?
Its Potency is “inactive”.

For `CC(C)(Oc1ccc(Cl)cc1)C(=O)O`, which Potency is on record?
Its Potency is “inactive”.

Which Potency does the source give for `COCC(=O)O` here?
The Potency was “inactive”.

With `Cc1cccc([N+](=O)[O-])c1C` as the compound, how does the Potency read?
The Potency was “inactive”.

For `OCCOCCOCCO`, which Potency is on record?
The Potency was “inactive”.

Which Potency does the source give for `Nc1ccc(C(=O)O)cc1` here?
The Potency was “inactive”.

For `CC(=O)CCc1ccccc1`, which Potency is on record?
The Potency was “inactive”.

With `O=c1n(CC2CO2)c(=O)n(CC2CO2)c(=O)n1CC1CO1` (centres undefined) as the compound, how does the Potency read?
Its Potency is “inactive”.

Which Potency does the source give for `Cc1ccc(N)c(S(=O)(=O)O)c1` here?
The Potency was “inactive”.

Which Potency does the source give for `COCCCN` here?
Its Potency is “inactive”.

For `c1ccc2c(c1)[nH]c1ccccc12`, which Potency is on record?
Its Potency is “inactive”.

With `Cc1cc(Cc2ccc(N)c(C)c2)ccc1N` as the compound, how does the Potency read?
The Potency was “inactive”.

For `C=Cc1ccc(C)cc1`, which Potency is on record?
The Potency was “inactive”.

Which Potency does the source give for `CCC(Cc1c(I)cc(I)c(N)c1I)C(=O)O` (centres undefined) here?
Its Potency is “inactive”.

For `CC(=O)OC[C@H]1O[C@@](COC(C)=O)(O[C@H]2O[C@H](COC(C)=O)[C@@H](OC(C)=O)[C@H](OC(C)=O)[C@H]2OC(C)=O)[C@@H](OC(C)=O)[C@@H]1OC(C)=O`, which Potency is on record?
Its Potency is “inactive”.

Which Potency does the source give for `Brc1ccc(Br)c(Br)c1` here?
Its Potency is “inactive”.

Which Potency does the source give for `O=C1CCCC1` here?
Its Potency is “inactive”.

For `C=CN1CCCC1=O`, which Potency is on record?
Its Potency is “inactive”.

For `O=C(O)C1=NN(c2ccc(S(=O)(=O)O)cc2)C(=O)C1`, which Potency is on record?
Its Potency is “inactive”.

— PubChem BioAssay (Tox21)
